Assay results published in PubChem BioAssay.
Where “and” joins values, the source holds several entries; their conditions need not be identical. Identical values can stand only once. Results filed as inconclusive are left out. Calls of active or inactive are those of the source.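 How the source made its calls, unless noted: active means thallium flux through the channel raised or lowered by more than 3 SD from vehicle-only wells, actives on both sides; inactive means the rest.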

Assays:
[1] = LFS_MB_1R medulloblastoma cell growth inhibition, synergistic combos for chromothripsis tumors, cisplatin or BGB combos (AID 1671452; in the data active means inhibition above about 80%;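 further: cells exposed for 96 hours before readout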); settings: LFS_MB_1R medulloblastoma cells, stronger effect = higher value
[2] = CRL2098 osteosarcoma cell growth inhibition, synergistic combos for chromothripsis tumors, BGB or cisplatin IC20 combos (AID 1671454; in the data active means inhibition above about 80%;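 further: cells exposed for 96 h before readout; 0% = vehicle DMSO and 100% = killing by high DMSO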); settings: CRL2098 osteosarcoma cells, drug combinations, stronger effect = higher value
[3] = HD-MB03 medulloblastoma cell growth inhibition, synergistic combos for chromothripsis tumors, BGB or cisplatin IC20 combos (AID 1671455; in the data active means inhibition above about 83%;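 further: 0% = vehicle DMSO and 100% = high DMSO as cytotoxic control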); settings: HD-MB03 medulloblastoma cells, stronger effect = higher value
[4] = UWB1.289 ovarian carcinoma cell growth inhibition, synergistic combos for chromothripsis tumors, BGB or cisplatin combos (AID 1671456; in the data active means inhibition above about 80%;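 further: cells exposed to compound for four days; 0% = vehicle DMSO and 100% = killing by high DMSO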); settings: UWB1.289 ovarian carcinoma cells, stronger effect = higher value
[5] = growth inhibition of CRL1545 osteosarcoma cells, cell-based, cisplatin and BGB IC20 combos (AID 1671464; in the data active means inhibition above about 80%;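 further: cells exposed to compound for 96 hours before readout; 0% = vehicle DMSO and 100% = high DMSO killing control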); settings: stronger effect = higher value
[6] = growth inhibition of DIPG glioma cells, dose response, cell-based, JHH-DIPG-1, MIPE4.0, CellTiter-Glo, qHTS (AID 1347062; cut-off not given, nearly all actives have AC50 up to about 27 µM); settings: JHH-DIPG-1 viability, CellTiter-Glo ATP luminescence
[7] = growth inhibition of DIPG glioma cells, dose response, cell-based, SU-DIPG-IV, MIPE4.0, CellTiter-Glo, qHTS (AID 1347063; cut-off not given, nearly all actives have AC50 up to about 30 µM;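 further: compound exposure lasted 48 hours before the viability readout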); settings: SU-DIPG-IV viability, CellTiter-Glo ATP luminescence
[8] = SU-DIPG-VI glioma cell viability, MIPE4.0 library, CellTiter-Glo luminescence, qHTS (AID 1347066; cut-off not given, nearly all actives have AC50 up to about 30 µM;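 further: cells exposed to compound for 48 hours before readout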); settings: CellTiter-Glo ATP luminescence
[9] = reducers of polyQ inclusions in PC12 cells, cell-based, NGF-treated PC12, GFPQ80 (AID 1614); settings: PC12 NGF-treated GFP-polyQ80 inclusion reduction;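 further: lower means fewer inclusions and 0 means no inclusions at all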
[10] = liver-stage malaria parasite growth inhibition, primary screen, cell-based, HepG2, luciferase luminescence, HepG2 viability (AID 624349; in the data active means parasite load remaining mostly below about 12%, no sharp cut-off; inactive means mostly above about 10%;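 further: 100% = mean of DMSO negative control wells on the same plate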); settings: P. berghei liver stage in HepG2, luciferase luminescence, concentration not given here; parasite load remaining: stronger effect = lower value; viability: measured here: HepG2 viability without parasites
F380Y = assay: modulators of BK channel variants, profiling panel, selectivity assay, cell-based, U2OS BacMam, thallium flux, beta subunits (AID 1259406); settings: at 30 µM;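 further: initial slope of Thallos dye fluorescence rise after thallium is added; log ratio against the mean of 0.3% DMSO vehicle wells on the same plate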
F380Y/beta1 = assay: as above; settings: at 30 µM
F380Y/beta2Delta = assay: as above; settings: at 30 µM
F380Y/beta4 = assay: as above; settings: at 30 µM
[11] = biological target: Calcium-activated potassium channel subunit alpha-1 (Homo sapiens) + Leucine-rich repeat-containing protein 26 (Homo sapiens) (UniProt Q12791+Q2I0M4); assay: as above; settings: F380Y/Slo1WT/gamma1, at 30 µM
Calcium-activated potassium channel subunit alpha-1 (Homo sapiens) + Leucine-rich repeat-containing protein 26 (Homo sapiens), sequence (Q2I0M4 whole entry, looked up, one chain of several): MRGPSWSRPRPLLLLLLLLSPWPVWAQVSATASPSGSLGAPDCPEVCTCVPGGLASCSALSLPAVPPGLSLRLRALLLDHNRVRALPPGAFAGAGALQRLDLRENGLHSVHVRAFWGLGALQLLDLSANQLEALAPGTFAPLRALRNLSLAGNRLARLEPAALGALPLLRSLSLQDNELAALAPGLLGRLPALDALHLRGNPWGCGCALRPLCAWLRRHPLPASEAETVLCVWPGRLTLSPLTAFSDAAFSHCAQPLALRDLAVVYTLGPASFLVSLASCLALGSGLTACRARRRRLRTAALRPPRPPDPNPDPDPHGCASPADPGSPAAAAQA

R275C = assay: as above; settings: at 30 µM
R275C/beta1 = assay: as above; settings: at 30 µM
R275C/beta2Delta = assay: as above; settings: at 30 µM
R275C/beta4 = assay: as above; settings: at 30 µM
R275C/Slo1WT/beta2 = assay: as above; settings: at 30 µM
[12] = measured here: combination with BGB IC40, at 0.05 µM
[13] = measured here: combination with cisplatin, at 0.5 µM
[14] = measured here: combination with cisplatin, at 5 µM
[15] = measured here: combination with BGB at IC20, at 0.5 µM
[16] = measured here: combination with cisplatin at IC20, at 0.5 µM
[17] = measured here: combo with BGB at IC20, at 0.5 µM
[18] = measured here: combo with cisplatin at IC20, at 0.5 µM
[19] = measured here: inhibition with BGB combination, at 0.05 µM
[20] = measured here: inhibition with cisplatin combination, at 0.05 µM
[21] = measured here: with BGB IC20 combination, at 0.5 µM
[22] = measured here: with cisplatin IC20 combination, at 0.5 µM

## CN1C[C@@H]2C[C@H]1CN2c1cc2c(cc1F)c(=O)c(C(=O)O)cn2C1CC1
[1]; at 0.5 µM
  inhibition: -32.5% (inactive)
[1]; [12]
  inhibition: -27.6%
[1]; [13]
  inhibition: -60%
[1]; [14]
  inhibition: -44.9%
[2]; at 0.5 µM
  inhibition: -70.8% (inactive)
[2]; [15]
  inhibition: -121%
[2]; [16]
  inhibition: -50%
[3]; at 0.5 µM
  inhibition: -14.8% (inactive)
[3]; [17]
  inhibition: -11.6%
[3]; [18]
  inhibition: -20.6%
[4]; at 0.5 µM
  inhibition: -14.3% (inactive)
[4]; [19]
  inhibition: -14.8%
[4]; [20]
  inhibition: -20.1%
[5]; at 0.5 µM
  inhibition: -62.9% (inactive)
[5]; [21]
  inhibition: -46.3%
[5]; [22]
  inhibition: -75.1%
[5]; single agent, at 0.05 µM
  inhibition: -30.1%
[5]; single agent, at 5 µM
  inhibition: -48.9%

## Cc1c(-c2ccc(O)cc2)n(Cc2ccc(OCCN3CCCCCC3)cc2)c2ccc(O)cc12
[6]
  outcome: inactive
[7]
  outcome: inactive
[8]
  outcome: inactive

## Cc1ccc2nc(N)[nH]c(=O)c2c1Sc1ccncc1
[1]; at 0.5 µM
  inhibition: -7.14% (inactive)
[1]; [12]
  inhibition: -4.51%
[1]; [13]
  inhibition: -35.9%
[1]; [14]
  inhibition: 0.93%
[2]; at 0.5 µM
  inhibition: -63.7% (inactive)
[2]; [15]
  inhibition: -72.3%
[2]; [16]
  inhibition: -84.4%
[3]; at 0.5 µM
  inhibition: -15.4% (inactive)
[3]; [17]
  inhibition: -11.9%
[3]; [18]
  inhibition: -25.1%
[4]; at 0.5 µM
  inhibition: -17.5% (inactive)
[4]; [19]
  inhibition: 4.97%
[4]; [20]
  inhibition: -23%
[5]; at 0.5 µM
  inhibition: -26.5% (inactive)
[5]; [21]
  inhibition: -34.6%
[5]; [22]
  inhibition: -24.4%
[5]; single agent, at 0.05 µM
  inhibition: -59.1%
[5]; single agent, at 5 µM
  inhibition: -14.1%

## Cc1ccc(O)cc1
[9]
  inclusion score: 2
[10]
  parasite load remaining: 125% (inactive) and 76.1% (inactive)
  viability: 68.3% and 96.4%

## O=C(O)CCC(=O)OC[C@@H](NC(=O)C(Cl)Cl)[C@H](O)c1ccc([N+](=O)[O-])cc1
[9]
  inclusion score: 2
[10]
  parasite load remaining: 75.9% (inactive) and 67.1% (inactive)
  viability: 75.5% and 91.9%

## CNS(=O)(=O)CCc1ccc2[nH]cc(C3CCN(C)CC3)c2c1
[7]
  outcome: inactive

## Cc1c(C)c2c(c(C)c1O)CC[C@@](C)(CCC[C@H](C)CCC[C@H](C)CCCC(C)C)O2
[10]
  parasite load remaining: 72.9% (inactive)
  viability: 100%

## CCCCCCCCCCCCCCCCCCOP(=O)([O-])OC1CC[N+](C)(C)CC1
[6]
  outcome: inactive
[8]
  outcome: inactive

## CC(=O)N(CC(O)CN(C(C)=O)c1c(I)c(C(=O)NCC(O)CO)c(I)c(C(=O)NCC(O)CO)c1I)c1c(I)c(C(=O)NCC(O)CO)c(I)c(C(=O)NCC(O)CO)c1I (centres undefined)
[10]
  parasite load remaining: 80.7% (inactive)
  viability: 90.6%

## O=C(CCCN1CCC(O)(c2cccc(C(F)(F)F)c2)CC1)c1ccc(F)cc1
[10]
  parasite load remaining: 27% (inactive)
  viability: 66%

## NC(=O)c1cccnc1
[10]
  parasite load remaining: 64% (inactive) and 68.4% (inactive) and 18% (inactive)
  viability: 200% and 89.4% and 114%
[6]
  outcome: inactive
[7]
  outcome: inactive
[8]
  outcome: inactive
F380Y
  log fold change Tl+ flux: -0.0169 (inactive)
F380Y/beta1
  log fold change Tl+ flux: -0.0163 (inactive)
F380Y/beta2Delta
  log fold change Tl+ flux: -0.015 (inactive)
F380Y/beta4
  log fold change Tl+ flux: 0.00589 (inactive)
[11]
  log fold change Tl+ flux: 0.0332 (inactive)
R275C
  log fold change Tl+ flux: -0.0297 (inactive)
R275C/beta1
  log fold change Tl+ flux: 0.0353 (inactive)
R275C/beta2Delta
  log fold change Tl+ flux: 0.0215 (inactive)
R275C/beta4
  log fold change Tl+ flux: 0.0149 (inactive)
R275C/Slo1WT/beta2
  log fold change Tl+ flux: 0.0115 (inactive)

## CC(C)NCC(O)COc1cccc2[nH]ccc12 (centres undefined)
[9]
  inclusion score: 2
F380Y
  log fold change Tl+ flux: -0.0071 (inactive)
F380Y/beta1
  log fold change Tl+ flux: 0.0264 (inactive)
F380Y/beta2Delta
  log fold change Tl+ flux: 0.0139 (inactive)
F380Y/beta4
  log fold change Tl+ flux: 0.000781 (inactive)
[11]
  log fold change Tl+ flux: 0.0267 (inactive)
R275C
  log fold change Tl+ flux: 0.00949 (inactive)
R275C/beta1
  log fold change Tl+ flux: 0.00683 (inactive)
R275C/beta2Delta
  log fold change Tl+ flux: -0.0133 (inactive)
R275C/beta4
  log fold change Tl+ flux: -0.00429 (inactive)
R275C/Slo1WT/beta2
  log fold change Tl+ flux: 0.017 (inactive)

## CCN(CC)CCOc1ccc(Cc2ccccc2)cc1
[8]
  outcome: inactive

## CCCC(CCC)C(=O)O
[9]
  inclusion score: 2
[8]
  outcome: inactive
[1]; at 0.5 µM
  inhibition: -27.6% (inactive) and -16.5% (inactive)
[1]; [12]
  inhibition: -35.5% and -12.1%
[1]; [13]
  inhibition: -35% and -39.3%
[1]; [14]
  inhibition: 2.7% and -48.1%
[2]; at 0.5 µM
  inhibition: -45.4% (inactive) and -15.9% (inactive)
[2]; [15]
  inhibition: -45.9% and -23.5%
[2]; [16]
  inhibition: -34.5% and 0.202%
[3]; at 0.5 µM
  inhibition: -15.1% (inactive) and -0.6% (inactive)
[3]; [17]
  inhibition: -17% and -10.3%
[3]; [18]
  inhibition: -14.1% and 6.37%
[4]; at 0.5 µM
  inhibition: -4.81% (inactive) and 13.2% (inactive)
[4]; [19]
  inhibition: -26.3% and 5.38%
[4]; [20]
  inhibition: -23.4% and 27.8%
[5]; at 0.5 µM
  inhibition: -19.7% (inactive) and -18.9% (inactive)
[5]; [21]
  inhibition: -18.4% and -23.1%
[5]; [22]
  inhibition: -23.1% and -18.8%
[5]; single agent, at 0.05 µM
  inhibition: -52.6% and 9%
[5]; single agent, at 5 µM
  inhibition: 8.56% and -31.8%
F380Y
  log fold change Tl+ flux: -0.0169 (inactive)
F380Y/beta1
  log fold change Tl+ flux: -0.0195 (inactive)
F380Y/beta2Delta
  log fold change Tl+ flux: 0.0329 (inactive)
F380Y/beta4
  log fold change Tl+ flux: 0.0134 (inactive)
[11]
  log fold change Tl+ flux: -0.023 (inactive)
R275C
  log fold change Tl+ flux: 0.0376 (inactive)
R275C/beta1
  log fold change Tl+ flux: -0.0394 (inactive)
R275C/beta2Delta
  log fold change Tl+ flux: 0.0234 (inactive)
R275C/beta4
  log fold change Tl+ flux: 0.0354 (inactive)
R275C/Slo1WT/beta2
  log fold change Tl+ flux: -0.0422 (inactive)

## CC(C(=O)O)c1cccc(C(=O)c2ccccc2)c1 (centres undefined)
[9]
  inclusion score: 2
[7]
  outcome: inactive
[8]
  outcome: inactive
F380Y
  log fold change Tl+ flux: 0.0438 (inactive)
F380Y/beta1
  log fold change Tl+ flux: -0.011 (inactive)
F380Y/beta2Delta
  log fold change Tl+ flux: 0.023 (inactive)
F380Y/beta4
  log fold change Tl+ flux: 0.0138 (inactive)
[11]
  log fold change Tl+ flux: 0.0363 (inactive)
R275C
  log fold change Tl+ flux: -0.00546 (inactive)
R275C/beta1
  log fold change Tl+ flux: -0.000822 (inactive)
R275C/beta2Delta
  log fold change Tl+ flux: -0.0306 (inactive)
R275C/beta4
  log fold change Tl+ flux: 0.00182 (inactive)
R275C/Slo1WT/beta2
  log fold change Tl+ flux: -0.0223 (inactive)
